An excerpt weighted towards active compounds, which were near 4% of everything screened.
TRHR ag = activates the human TRH receptor; 360,000 compounds, 0.18% hits; activation, % at 2 µM; TRHR cells, calcium flux fluo-8, FDSS agonist mode; further: 0% is about no effect
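Steps: seed TRHR cells overnight; add fluo-8 no-wash Ca dye, RT 30 min–1.5 h; record 10 s baseline; pin-transfer compounds; monitor fluorescence 1 cycle/s for the agonist window. Calcium increases flag candidate agonists.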
D1 agonist = agonists of human D1 dopamine receptor; P21728; HEK293 T-REx D1 cells, calcium flux, agonist mode; activation, % at 2 µM; 360,000 compounds, 1% hits; AID 504660; further: 0% is about no effect
Target sequence (P21728 whole entry, looked up): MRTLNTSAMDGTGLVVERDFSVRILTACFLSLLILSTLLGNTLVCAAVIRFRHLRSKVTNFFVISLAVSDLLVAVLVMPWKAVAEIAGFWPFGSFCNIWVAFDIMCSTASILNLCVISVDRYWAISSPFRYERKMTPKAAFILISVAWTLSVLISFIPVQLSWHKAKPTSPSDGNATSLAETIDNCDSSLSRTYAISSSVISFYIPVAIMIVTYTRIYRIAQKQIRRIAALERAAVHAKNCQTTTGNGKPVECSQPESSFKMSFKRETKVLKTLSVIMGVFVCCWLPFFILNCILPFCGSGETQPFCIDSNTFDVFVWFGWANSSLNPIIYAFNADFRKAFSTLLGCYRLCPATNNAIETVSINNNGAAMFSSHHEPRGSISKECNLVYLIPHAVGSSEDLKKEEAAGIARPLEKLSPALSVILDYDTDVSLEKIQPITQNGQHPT
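Inducible HEK293 T-REx D1 cells, force-coupled to calcium signalling, were plated at 4000 cells/well with tetracycline and held overnight at 30 C. After no-wash calcium dye loading, compound-evoked calcium rise over 180 s flagged agonists.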
Glioma ERSR ind = inducers of ER stress response in human glioma cells. 420,000 compounds, 0.02% hits. U87-MG GRP78 promoter luciferase reporter, 16 h. AID 602332. Potency, µM, for inactives: at the highest dose activation, actives largely listed as activators; active means well fitted activation curve with a large enough effect; inconclusive means small, poorly fitted or top-dose-only effect; inactive means no such curve, though single readings can be large or run the other way; further: potency means the concentration at half of the fitted maximal effect; series mostly up to about 76 µM; % of control where 0% means no effect; nearly all actives have a fitted effect of over 35% in size
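Stably transfected U87-MG glioma cells carrying a GRP78-based luciferase sensor; 16 h compound incubation. Luminescence end-point read 10 min after Bright-Glo addition at room temperature.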
TRHR PAM = allosterically enhances the human TRH receptor; TRHR cells, fluo-8 calcium fluorescence, EC20 TRH enhancement; 360,000 compounds, 0.66% hits; P34981; enhancement, % at 2 µM; in the data active means enhancement above about 30%; further: 0% is about no effect
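Enhancer read-out: after compound pinning and an initial kinetic agonist-mode read, an EC20 of TRH (10 nM final) was injected and fluo-8 calcium signal (Ex 480/Em 530) followed at 1 s/cycle for 100 cycles in TRHR-expressing cells.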
D1 PAM = potentiators of human D1 dopamine receptor; P21728; HEK293 TREx D1 cells, calcium flux, dopamine EC20 potentiation; potentiation, % at 10 µM; 360,000 compounds, 0.036% hits; AID 504651; in the data active means potentiation above about 30%; further: 0% is about no effect
D1 antagonist = human D1 dopamine receptor antagonism | HEK293 TREx D1 cells, calcium flux, dopamine EC80; hits give low values | P21728 | AID 504652 | 360,000 compounds, 3.2% hits | activity change, negative = inhibition, % at 10 µM; in the data active means activity change below about -30%; further: on the % scale 0 is the no-effect control and ±100 the full control effect
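Calcium flux readout: force-coupled, inducible Hek293 Trex D1 line, cells induced overnight at 30 C with tetracycline, dye-loaded 30–90 min at RT. Antagonism scored against EC80 dopamine challenge given 180 s after compound.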
Starred values were filed as active, the others as inactive; ? = inconclusive; . = not tested or not shown. Unless noted, no stated cut-off is given here; in the data, active means activation above about 30%; inactive means the rest.

SMILES	TRHR ag	D1 agonist	Glioma ERSR ind	TRHR PAM	D1 PAM	D1 antagonist
O=C(NCc1ccccc1)C1CCCN(S(=O)(=O)c2ccc(Br)cc2)C1 (stereo not given)	0.0	6.3	-3.7%	-1.2	-5.7	-22.5
COc1cccc(C(=O)NC2CCN(CC(=O)Nc3nccs3)CC2)c1	0.1	1.7	-5.7%	3.0	-1.9	-32.9*
Cc1cccc(C(=O)NNC(=O)c2c(-c3ccccc3Cl)noc2C)c1O	-0.1	1.6	-1.8%	30.8*	-1.8	1.6
COc1ccccc1N1CCN(C(=O)c2cc3c(=O)n(C)c4ccccc4c3s2)CC1	-1.1	1.6	1.0%	28.1	-0.6	-53.3*
NC(=O)OCC(COC(N)=O)c1ccccc1	-2.0	0.5	1.2%	-4.7	4.2	-39.0*
CCOC(=O)c1c(NC(=O)c2nc(S(C)(=O)=O)ncc2Cl)sc(C(C)=O)c1C	-1.2	1.1	0.4%	-11.0	2.0	-31.2*
CCOC(=O)c1c(C)n(-c2ccc(C)cc2)c2ccc(O)c(CN(C)C)c12	0.1	33.9*	-6.9%	1.9	-11.2	-23.5
CCc1ccccc1-n1nnc(-c2nsc(NC(=O)c3ccc(C)c(C)c3)n2)c1C	33.6*	4.6	-3.5%	-5.8	12.3	20.3
CCCN(CCC)c1ccc(/C=C/c2ccc3cc(OCC)ccc3n2)cc1	35.1*	32.8*	-3.9%	-3.7	-2.6	-19.1
COC(=O)Nc1ccc(S(=O)(=O)N2CCC(C(=O)NC3CCCCC3)CC2)cc1	-1.3	1.4	-2.9%	5.1	6.1	4.3
Cn1cc(C=C2C(=O)OC3(CCCCC3)OC2=O)c2ccccc21	11.6	2.0	-0.8%	-11.1	-3.1	-30.4*
CC1Cn2cc(C(=O)Nc3ccccc3C(F)(F)F)c(=O)c3c(Cl)ccc(c32)O1 (stereo not given)	0.5	7.0	-1.9%	19.5	-4.5	15.9
O=C(CSc1nc2ccccc2c(=O)n1-c1ccc(F)cc1)Nc1ccc(Cl)c(S(=O)(=O)N2CCOCC2)c1	1.8	6.3	3.3%	3.0	-4.0	-51.6*
Cc1onc(-c2c(F)cccc2Cl)c1C(=O)NC(=S)Nc1c(C)n(C)n(-c2ccccc2)c1=O	-0.2	-0.2	-4.1%	-1.9	-10.3	-66.7*
CCc1ccc(NC(=S)NC2CC3CCCC(C2)N3Cc2ccccc2)cc1 (stereo not given)	-0.5	20.3	0.1%	7.0	0.6	-29.0
CN(c1ccc(C(=O)N2CCCCC2)cc1)S(=O)(=O)c1ccccc1	0.3	17.2	3.0%	11.6	4.3	-35.7*
COc1ccc(-c2nnc(N3CCCCC3)c3ccccc23)cc1	-0.2	-1.1	-1.0%	-2.6	1.9	-4.5
C/C(=N\OCC(=O)N/N=C/c1ccccc1)c1cccs1	0.4	2.6	2.0%	35.1*	-0.4	2.6
COc1cc(NC(=O)Cc2ccccc2)c(C(=O)O)cc1OC	1.4	-0.2	19.2%	18.9	-1.9	5.2
O=[N+]([O-])c1ccc2[nH]ncc2c1	0.7	4.4	1.5%	3.6	-8.8	-43.5*
CC(=O)NCc1nc2ccccc2n1Cc1ccccc1C	0.1	2.0	-5.3%	-7.3	-4.4	4.7
COc1ccc(Cl)cc1-c1cc(C(=O)N[C@H](C)c2ccccc2)[nH]n1	.	.	10.1%	.	.	.
CCOCCN(C(=O)c1ccccc1Cl)c1cccc(C)c1C	-0.1	-0.4	-2.5%	17.4	-8.9	-38.4*
Cc1cc(OCc2cn3cccnc3n2)ccc1Cl	-0.4	6.8	2.6%	2.4	-7.5	-10.0
CCOc1cccc(NC(=O)c2ccc(S(=O)(=O)N(C)C)cc2)c1	-0.3	3.9	-4.5%	-5.3	-12.2	-42.5*
SMILES	TRHR ag	D1 agonist	Glioma ERSR ind	TRHR PAM	D1 PAM	D1 antagonist
Oc1ccccc1-c1nc2cnccn2c1Nc1ccc(Cl)cc1	0.2	3.3	-4.0%	-2.5	0.3	3.5
CCOc1cc(C(=O)Nc2ccc(S(=O)(=O)Nc3cc(C)on3)cc2)cc(OCC)c1OCC	0.4	1.9	-4.2%	4.2	-2.4	31.8
Cc1ccc(Nc2nnc(-c3ccc(C)c(S(=O)(=O)N4CCN(C)CC4)c3)c3ccccc23)c(C)c1	-0.2	-0.7	-1.3%	1.2	-5.0	-56.8*
COc1ccc(CN2CCC(n3nccc3NC(=O)C3CC3)CC2)cc1O	1.1	1.6	-3.6%	-2.5	5.5	0.0
Cc1cc2c(s1)c1cnn(Cc3cccc([N+](=O)[O-])c3)c(=O)c1n2C	-0.4	8.8	.	5.7	5.9	-4.6
O=C1CCCc2[nH]c(=O)c(C(=O)NCc3ccccc3)cc21	.	.	-2.7%	.	.	.
O=C(Nc1ccc(Cl)cn1)c1cnn2c1NC(=C1CC1)C=C2C(F)F	.	.	-3.6%	.	.	.
Cc1oc2ccc(O)c(CN(C)Cc3ccccc3)c2c1C(=O)Nc1cccc(C(F)(F)F)c1	-1.2	1.2	-1.6%	3.1	-2.7	8.3
COc1ccccc1N/C(N)=N/c1nc(C(F)(F)F)cc(=O)[nH]1	0.0	4.0	-5.4%	1.2	-10.4	-56.9*
Cc1ccc2nc(N3CCN(C(=O)c4ccccc4F)CC3)c(C#N)cc2c1	.	.	-3.8%	.	.	.
COn1c(C)c(C)c2c3nonc3ccc21	0.8	2.3	-3.3%	-3.6	2.4	-6.5
Cc1nc2c(-c3ccccc3)c(C)nn2c(C)c1CCC(=O)N1CCN(c2ccccc2)CC1	-0.2	0.3	-0.2%	3.4	-2.5	2.7
CCc1nc2c(OCc3ccc(F)cc3)cccn2c1N(C)C(=O)C(C)C	.	.	-3.4%	.	.	.
CN(C)C=Nc1ccccc1C1C=NNC1=O (stereo not given)	1.0	1.2	.	-6.0	-4.8	-34.3*
COc1ccc(CCCNC(=O)C2CCC(=O)N(CCCN3CCCC3=O)C2)cc1 (stereo not given)	0.5	0.9	12.5%	-8.8	-4.2	14.0
CCOC(=O)Nc1ccc2c(c1)N(C(=O)CN1CCN(CCO)CC1)c1ccccc1CC2	0.2	2.5	-2.4%	-2.9	-0.7	0.6
COc1ccc(S(=O)(=O)N2CCC(N3CCN(Cc4ccccc4)CC3)CC2)cc1	0.1	-1.9	-1.0%	31.5*	-1.1	-5.6
C=CCS(=O)(=O)N1CCCC(C(=O)c2cccc(Cl)c2)C1 (stereo not given)	-1.2	0.6	-3.9%	3.2	-2.3	-23.0
COc1ccc(S(=O)(=O)N2CCCC(C(=O)Nc3ccc(OC)c(OC)c3)C2)cc1 (stereo not given)	-0.3	-0.6	-3.0%	2.7	-1.6	-31.1*

Screening results deposited in PubChem BioAssay by National Center for Advancing Translational Sciences (NCATS).
